This passage reports inhibition results from ChEMBL document CHEMBL1961873, “Compounds: GSK PKIS; Assays: Nanosyn kinase panel” (2012).

The target of one assay is Tyrosine-protein kinase Fgr (Homo sapiens) (UniProt P09769). The conditions noted are these: at 0.1 µM.
Tyrosine-protein kinase Fgr (Homo sapiens), sequence (P09769 2-529 limits assumed): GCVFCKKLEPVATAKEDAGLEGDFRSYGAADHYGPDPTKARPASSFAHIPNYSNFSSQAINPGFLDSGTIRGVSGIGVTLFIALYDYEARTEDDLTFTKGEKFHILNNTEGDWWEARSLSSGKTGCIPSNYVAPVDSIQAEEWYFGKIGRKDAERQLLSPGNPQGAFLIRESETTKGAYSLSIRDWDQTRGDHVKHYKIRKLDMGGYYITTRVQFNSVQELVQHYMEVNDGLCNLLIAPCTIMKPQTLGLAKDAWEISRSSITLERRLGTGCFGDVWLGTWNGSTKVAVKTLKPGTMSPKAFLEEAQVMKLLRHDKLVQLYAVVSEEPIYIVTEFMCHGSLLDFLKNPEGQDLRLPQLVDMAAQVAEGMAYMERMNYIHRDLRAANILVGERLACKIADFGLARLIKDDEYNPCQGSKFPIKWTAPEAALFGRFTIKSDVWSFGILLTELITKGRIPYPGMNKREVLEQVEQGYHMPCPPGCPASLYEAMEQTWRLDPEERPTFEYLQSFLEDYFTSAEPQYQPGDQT
In the case of `COc1cc2c(cc1Nc1nc(N3CCc4ccccc43)c3cc[nH]c3n1)N(C(=O)CN(C)C)CC2`, the inhibition is -0.2%.

For the compound `CCN1CCC(CC(=O)Nc2n[nH]c3nc(-c4cccs4)c(Br)cc23)CC1`, the inhibition is -0.94%.

`NCc1ccc(-c2nc(-c3ccc(Cl)c(O)c3)c(-c3ccncc3)[nH]2)cc1`: the inhibition turned out to be 4.3%.

On to `COC(=O)Nc1nc2cc(Oc3ccc(NC(=O)Nc4cccc(C(=O)O)c4)cc3)ccc2[nH]1`, for which the inhibition was 3.78%.

With `O=C(Nc1n[nH]c2nc(-c3ccco3)c(Br)cc12)C1CC1`, the inhibition is 2.88%.

Regarding `CCn1c(-c2nonc2N)nc2cnc(Oc3cccc(NC(=O)c4ccc(OCCN5CCOCC5)cc4)c3)cc21`, the inhibition is 4.08%.

Take `COc1cccc(-n2ncc3c(N/N=C/c4cccc(F)c4)ncnc32)c1`: the inhibition is 7.31%.

For `Nc1ncnc2occ(-c3ccc(NC(=O)Nc4cccc(C(F)(F)F)c4)cc3)c12`, the inhibition was 3.07%.

As for `CCn1c(-c2nonc2N)nc2cncc(C(=O)N3CC[C@H](N)C3)c21`, the inhibition is 3.4%.

For `COc1cc2ncn(-c3cc(O[C@@H](C)c4ccccc4Cl)c(C(N)=O)s3)c2cc1OC`, the inhibition is 5.04%.

For `CCCN1CCC(Oc2cc(Nc3nc(Nc4cccc(F)c4C(N)=O)c4cc[nH]c4n3)c(OC)cc2Cl)CC1`, the inhibition was found to be 0.61%.

Regarding `[O-][S+]1CCN(Cc2ccc(-c3ccc4ncnc(Nc5ccc(OCc6ccccc6)c(F)c5)c4c3)o2)CC1`, the inhibition stood at 0.4%.

As for `Cc1ccc(C(=O)NC2CCCCC2)cc1-c1ccc(C(=O)NCC2CC2)cc1`, the inhibition was determined as 2.07%.

In the case of `CNC(=O)c1cncc(/C=C/c2c(Cl)cccc2Cl)c1`, the inhibition is 3.11%.

As to `CN(C)c1cc2c(Nc3ccc4nc(Cc5ccccc5)[nH]c4c3)ncnc2cn1`, the inhibition was determined as 17.2%.

In the case of `CCn1c(-c2nonc2N)nc2ccncc21`, the inhibition came out at 0.66%.

For `Fc1cccc(COc2ccc(Nc3ncnc4sc(-c5cccs5)cc34)cc2Cl)c1`, the inhibition was determined as 1.43%.

`Cc1ccc(NC(=O)c2ccnc(N3CCCC3)c2)cc1-c1ccc(C(=O)NCC2CC2)cc1`: the inhibition was found to be 1.54%.

The next assay shares this target. The conditions noted are these: at 1 µM.
For the compound `CS(=O)(=O)CCN(CC#N)Cc1ccc(-c2ccc3ncnc(Nc4ccc(OCc5cccc(F)c5)c(Cl)c4)c3c2)o1`, the inhibition is 1.68%.

`CC(=O)Nc1cccc(C#Cc2cncnc2Nc2ccc(OCc3cccc(F)c3)c(Cl)c2)n1`: the inhibition came out at 3.79%.

`COc1ccccc1Nc1ncc(-c2ccccc2)o1`: the inhibition worked out at 12.1%.

`NS(=O)(=O)c1cccc(-c2ccc3c(NC(=O)C4CC4)n[nH]c3c2)c1`: the inhibition was -0.19%.

Turning to `Cc1nnc(-c2ccc(C)c(-c3ccc(C(=O)Nc4cccc(C#N)c4)cc3)c2)o1`, the inhibition amounted to 5.11%.

Consider `COc1ccc(-c2nn3ncccc3c2-c2ccnc(Nc3ccc(Cl)c(C(F)(F)F)c3)n2)cc1`, for which the inhibition was found to be 16.9%.

For the compound `O=C1NC(=O)C(c2ccc(Cl)cc2)=C1Nc1ccc(Cl)c(C(=O)O)c1`, the inhibition came to 2.1%.

As to `COC(=O)Nc1nc2cc(Oc3cccc(NC(=O)Nc4cc(C(F)(F)F)ccc4F)c3)ccc2[nH]1`, the inhibition worked out at 3.3%.

With `O=C1NC(=O)C(c2cccc(Cl)c2)=C1Nc1ccc(O)c(Cl)c1`, the inhibition is 3.74%.

As for `CCCN1CCC=C(c2ccc(Nc3nc(Nc4ccccc4C(N)=O)c4cc[nH]c4n3)c(C)c2)C1`, the inhibition amounted to 4.71%.

For `Nc1nc(-c2ccc3c(c2)C(=Cc2cc(Br)c(O)c(Br)c2)C(=O)N3)cs1`, the inhibition amounted to 5.44%.

With `O=C1NC(=O)C(c2ccccc2Cl)=C1Nc1cccc(O)c1`, the inhibition is 2.07%.

As for `CCc1cccc(NC(=O)Nc2ccc(Oc3ccc4nc(NC(=O)OC)[nH]c4c3)cc2)c1`, the inhibition was 5.18%.

`CC1=C(C(=O)Nc2ccc3[nH]ncc3c2)C(c2ccc3ccccc3c2)CC(=O)N1` (stereo unspecified): the inhibition stood at 15.1%.

With `CS(=O)(=O)Nc1ccc(N/C=C2\C(=O)Nc3ccccc32)cc1`, the inhibition was determined as 15%.

Take `COc1cc2c(cc1Nc1nc(N3CCc4ccccc43)c3cc[nH]c3n1)N(C(=O)CN(C)C)CC2`: the inhibition came to 3.44%.

As for `CCN1CCC(CC(=O)Nc2n[nH]c3nc(-c4cccs4)c(Br)cc23)CC1`, the inhibition was found to be 0.5%.

As for `NCc1ccc(-c2nc(-c3ccc(Cl)c(O)c3)c(-c3ccncc3)[nH]2)cc1`, the inhibition amounted to 32.8%.

Regarding `COC(=O)Nc1nc2cc(Oc3ccc(NC(=O)Nc4cccc(C(=O)O)c4)cc3)ccc2[nH]1`, the inhibition was found to be 6.34%.

`O=C(Nc1n[nH]c2nc(-c3ccco3)c(Br)cc12)C1CC1`: the inhibition is 11.3%.

For the compound `CCn1c(-c2nonc2N)nc2cnc(Oc3cccc(NC(=O)c4ccc(OCCN5CCOCC5)cc4)c3)cc21`, the inhibition stood at 5.54%.

As to `COc1cccc(-n2ncc3c(N/N=C/c4cccc(F)c4)ncnc32)c1`, the inhibition worked out at 32.6%.

With `Nc1ncnc2occ(-c3ccc(NC(=O)Nc4cccc(C(F)(F)F)c4)cc3)c12`, the inhibition was found to be 25.1%.

With `CCn1c(-c2nonc2N)nc2cncc(C(=O)N3CC[C@H](N)C3)c21`, the inhibition worked out at 1.29%.

Regarding `COc1cc2ncn(-c3cc(O[C@@H](C)c4ccccc4Cl)c(C(N)=O)s3)c2cc1OC`, the inhibition is 32.2%.

With `CCCN1CCC(Oc2cc(Nc3nc(Nc4cccc(F)c4C(N)=O)c4cc[nH]c4n3)c(OC)cc2Cl)CC1`, the inhibition was 4.19%.

On to `[O-][S+]1CCN(Cc2ccc(-c3ccc4ncnc(Nc5ccc(OCc6ccccc6)c(F)c5)c4c3)o2)CC1`, for which the inhibition was 9.74%.

In the case of `Cc1ccc(C(=O)NC2CCCCC2)cc1-c1ccc(C(=O)NCC2CC2)cc1`, the inhibition was determined as 5.25%.

On to `CNC(=O)c1cncc(/C=C/c2c(Cl)cccc2Cl)c1`, for which the inhibition came out at 21.3%.

Turning to `CN(C)c1cc2c(Nc3ccc4nc(Cc5ccccc5)[nH]c4c3)ncnc2cn1`, the inhibition stood at 42.2%.

On to `CCn1c(-c2nonc2N)nc2ccncc21`, for which the inhibition was 1.16%.

`Fc1cccc(COc2ccc(Nc3ncnc4sc(-c5cccs5)cc34)cc2Cl)c1`: the inhibition came out at 3.69%.

With `Cc1ccc(NC(=O)c2ccnc(N3CCCC3)c2)cc1-c1ccc(C(=O)NCC2CC2)cc1`, the inhibition worked out at 6.32%.

Usually inhibition stands for the drop in the measured response relative to a control, in per cent.
